Screens as filed in PubChem BioAssay.
LDHA inh: qHTS assay for inhibitors of human lactate dehydrogenase; L-lactate dehydrogenase A chain (Homo sapiens), P00338; purified LDHA, NADH/diaphorase-resazurin fluorescence; stronger effect = lower value; activity change, % (values are at about 110 or 230 µM); 0.15% of 480,000 active; AID 1347041, 2019; in the data active = activity change below about -30%; inconclusive = mostly about -25% to -30%;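 note: plate controls were DMSO wells for no effect and wells without enzyme for full effect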
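Enzyme activity of human lactate dehydrogenase 5 (2 nM; 0.06 mM NADH, 0.2 mM pyruvate, 5 min, RT) is measured via a resazurin/diaphorase fluorescence readout of residual NADH.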
PI5P4K alpha inh: qHTS for Inhibitors of phosphatidylinositol 5-phosphate 4-kinase (PI5P4K). Phosphatidylinositol 5-phosphate 4-kinase type-2 alpha (Homo sapiens), P48426. 1.2% of 330,000 active. PI5P4Kalpha enzyme, ADP-Glo luminescence, 60 min; stronger effect = lower value. max response, %; active = max response of -50% or lower; inconclusive = between -30% and -50%; inactive = -30% or higher; note: value at the top dose of about 77 µM; % is set by controls: 0 for no effect and ±100 for the full control effect
Target sequence (P48426 whole entry, looked up): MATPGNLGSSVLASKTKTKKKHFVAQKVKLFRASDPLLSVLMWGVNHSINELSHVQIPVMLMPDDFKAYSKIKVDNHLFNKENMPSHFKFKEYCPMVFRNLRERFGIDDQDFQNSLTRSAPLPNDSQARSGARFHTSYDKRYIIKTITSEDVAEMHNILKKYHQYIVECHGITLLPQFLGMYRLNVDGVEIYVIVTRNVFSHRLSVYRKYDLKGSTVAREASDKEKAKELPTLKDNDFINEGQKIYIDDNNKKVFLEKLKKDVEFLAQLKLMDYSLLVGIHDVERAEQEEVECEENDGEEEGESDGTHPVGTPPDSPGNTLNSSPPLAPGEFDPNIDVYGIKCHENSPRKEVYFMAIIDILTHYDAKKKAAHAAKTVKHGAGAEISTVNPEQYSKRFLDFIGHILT
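Controls without substrate or without enzyme flank wells where PI5P4Kalpha converts substrate using 5 microM ATP (final). Incubation lasts 60 minutes at room temperature; ADP formed is read by ADP-Glo luminescence.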
PI4K2A block: qHTS for small molecular inhibitors of PI4K2A | Phosphatidylinositol 4-kinase type 2-alpha (Homo sapiens), Q9BTU6 | activity change, negative = inhibition, % at 76.9 µM | purified PI4K2A, ADP-Glo luminescence, 1 h; stronger effect = lower value | 0.13% of 420,000 active | AID 1346378, 2018; in the data active = activity change below about -50%; inconclusive = mostly about -30% to -49%;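 note: -100% = wells without enzyme as full effect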
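ADP-Glo luminescence measured ADP generated by PI4K2A enzyme (4 ug/mL before mixing) with 1.2 mM PI substrate (pre-mix) and 300 microM ATP (pre-mix). Tris pH7.5 buffer with MgCl2, Triton X-100; 1 h reaction at ambient temperature.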
D3 antag: qHTS of D3 Dopamine Receptor Antagonist: qHTS | AID 652054, 2013 | D3R cells, DiscoveRx beta-arrestin luminescence, antagonist mode; stronger effect = lower value | D(3) dopamine receptor (Homo sapiens), P35462 | 2.5% of 360,000 active | max response, negative = inhibition, %; in the data active = max response below about -50%; inconclusive = no clear call, values can overlap the other calls; note: % is set by controls: 0 for no effect and ±100 for the full control effect
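Cells plated overnight at 1500 cells/well, then exposed to library compounds with dopamine controls for 90 minutes at 37 degrees C. DiscoveRx reagent added for 30–60 minutes at room temperature; luminescence read, quantitative HTS format.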
DRD3 agonist: qHTS of D3 Dopamine Receptor Agonist: qHTS | D(3) dopamine receptor (Homo sapiens), P35462 | D3R DiscoveRx beta-arrestin cells, luminescence, 90 min | max activation, % | 0.58% of 410,000 active | AID 652048, 2013; in the data active = max activation above about 30%; note: 0% is about no effect
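Agonist-mode cell screen: cells plated at 1500/well and incubated overnight at 37 °C, then exposed to library compounds for 90 min at 37 °C. Detection reagent was added for 30–60 min at room temperature, and luminescence was read.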
* marks the source's active call; other numbers are inactive results. Sampled rows, rich in hits. Any-hit rate of the full collection: about 3.3%.

Screening O=C(O)c1ccc([N+](=O)[O-])c([N+](=O)[O-])c1 returned LDHA inh 12, PI5P4K alpha inh -50*, PI4K2A block -3, D3 antag -25 and DRD3 agonist -18.
`CS(=O)(=O)c1ccc(C(=O)C2C(=O)CCCC2=O)c([N+](=O)[O-])c1` gave PI4K2A block inconclusive and DRD3 agonist -9.
For Cc1ccc(-n2c(C)cc(/C=C3/C(=O)NC(=O)N(Cc4ccco4)C3=O)c2C)cc1 the results were LDHA inh -5, PI5P4K alpha inh -13, PI4K2A block -12, D3 antag 6 and DRD3 agonist 7.
For Cc1[nH]c2c(C)cccc2c1CCN the results were LDHA inh 5.
Screening COc1cc(-c2c(C#N)c(N)nc3c2c(=O)nc2sccn23)ccc1OCc1cccc(C)c1 returned LDHA inh 2.
O=C1NCN(c2ccccc2)C12CCN(CC1COc3ccccc3O1)CC2 (configuration not stated) was read as PI4K2A block 2 and DRD3 agonist -24.
`Cn1cccc1/C=C1\C(=O)NC(=O)N(Cc2ccco2)C1=O` gave LDHA inh -5, PI5P4K alpha inh -80*, PI4K2A block -17, D3 antag -18 and DRD3 agonist -12.
For Cc1nonc1OCCNCCNc1ccc([N+](=O)[O-])c2cccnc12 the results were LDHA inh 5, PI5P4K alpha inh 11, PI4K2A block 25, D3 antag -63* and DRD3 agonist -12.
For COC(=O)C1=C(c2cc3ccccc3o2)C[C@@H]2CC[C@H]1N2C(=O)NCc1ccccc1 the results were LDHA inh 1, PI5P4K alpha inh 1, PI4K2A block -1, D3 antag -50* and DRD3 agonist 6.
For O=C(N/N=C/c1c(O)n(-c2ccccc2)c(=O)[nH]c1=O)c1ccncc1 the results were LDHA inh 10, PI5P4K alpha inh -27, PI4K2A block -2, D3 antag -6 and DRD3 agonist -6.
`CCOC(=O)c1cccc(C2=C(CNC(=O)c3nccs3)[C@H]3CC[C@@H](C2)N3Cc2ccccc2)c1` gave LDHA inh -8, PI5P4K alpha inh 4, PI4K2A block -3, D3 antag -57* and DRD3 agonist -17.
For NC[C@@H]1CCCN2CCCC[C@H]12 the results were LDHA inh -2.
`O=C(O)CC1OCC=C2CN3CCC45c6ccccc6NC4C1C2CC35` (configuration not stated) gave LDHA inh 2, PI5P4K alpha inh -5, PI4K2A block -2, D3 antag 2 and DRD3 agonist -1.
For CCc1cc(OC)c(C[C@@H](C)N)cc1OC the results were DRD3 agonist -10.
CCCNC(=O)N1[C@H]2CC[C@@H]1C(C(=O)OC)=C(c1c(C)noc1C)C2 was read as LDHA inh -1, PI5P4K alpha inh 3, PI4K2A block -2, D3 antag -1 and DRD3 agonist 2.
CN1C(=O)/C(=C/c2ccc(Cl)s2)C(=O)NC1=S was read as LDHA inh -4, PI5P4K alpha inh -80*, PI4K2A block -11, D3 antag -3 and DRD3 agonist -2.
For Cc1ccc(N2C(=O)NC(=O)/C(=C\c3cc(C)n(-c4cc(C(=O)O)cc(C(=O)O)c4)c3C)C2=O)cc1 the results were LDHA inh 0, PI5P4K alpha inh -52*, PI4K2A block -6, D3 antag -54* and DRD3 agonist -4.
Screening Cc1ccccc1-n1c(C)cc(/C=C2/C(=O)NC(=O)N(Cc3ccco3)C2=O)c1C returned LDHA inh -3, PI5P4K alpha inh -30, PI4K2A block -12, D3 antag 1 and DRD3 agonist -3.
Screening Cc1ccccc1N1C(=O)NC(=O)/C(=C\c2cnn(-c3ccccc3)c2)C1=O returned LDHA inh -22, PI5P4K alpha inh -72*, PI4K2A block -24, D3 antag 2 and DRD3 agonist 5.
Screening CCOP(=S)(OCC)SCSc1ccc(Cl)cc1 returned DRD3 agonist 48*.
Screening Cc1cc(/C=C2\C(=O)NC(=O)N(Cc3ccccc3)C2=O)c(C)n1-c1ccc(Cl)c(C(=O)O)c1 returned LDHA inh -5, PI5P4K alpha inh -94*, PI4K2A block -24, D3 antag 11 and DRD3 agonist 1.
Cc1[nH]c2c(C)cccc2c1C(O)CN1CCC(C)CC1 (configuration not stated) was read as LDHA inh 5.
Screening O=C1C(=O)c2ccccc2-c2ccccc21 returned LDHA inh 19, PI5P4K alpha inh -5, PI4K2A block inconclusive, D3 antag -67* and DRD3 agonist -72.
`COc1ccc(-c2c(C)c3cc(OC(=O)N(C)C)ccc3oc2=O)cc1` gave LDHA inh -33*.
For Cc1cc(C)cc(N2C(=O)NC(=O)/C(=C/c3cccn3-c3ccc(Cl)cc3)C2=O)c1 the results were LDHA inh -8, PI5P4K alpha inh -26, PI4K2A block -24, D3 antag -7 and DRD3 agonist -4.
Screening O=C(c1cn[nH]c1-c1ccc(F)cc1)N1CCC2(CC1)OCCO2 returned LDHA inh 3.
`Cc1cc(C=C(C#N)C#N)c(C)n1C1CC1` gave LDHA inh -1.
Screening CC(=O)c1cccc(OCC(O)CN2CC=C(c3ccccc3)CC2)c1 (configuration not stated) returned LDHA inh -13, PI4K2A block 8, D3 antag 9 and DRD3 agonist 73*.
Cc1cc(/C=C2\C(=O)NC(=O)N(c3ccc(Cl)cc3)C2=O)c(C)n1-c1sc2c(c1C#N)CCCC2 was read as LDHA inh -2, PI5P4K alpha inh -57*, PI4K2A block -7, D3 antag 15 and DRD3 agonist -2.
`CCc1ccc(CN2CCN(C(=O)Cc3ccccc3)CC2)cc1` gave LDHA inh -20, PI5P4K alpha inh -2, PI4K2A block 2, D3 antag -7 and DRD3 agonist -2.
`Cc1ccc(S(=O)(=O)NCCNc2ccc([N+](=O)[O-])c3cccnc23)cc1` gave LDHA inh 27.
Screening CCCCCCCSc1cc(OC)c(CCN(C)C)cc1OC returned LDHA inh -2, PI5P4K alpha inh 1, PI4K2A block 3, D3 antag -66* and DRD3 agonist -16.
